According to PubChem BioAssay:
Where “and” joins values, the source holds several entries; their conditions need not be identical. Equal values may be shown once. A number with no mark means an inactive call. For part of these data: Entries with a potency or affinity are not part of this list. Calls of active or inactive are those of the source. Unless noted, the rule behind the calls is not given here.

Columns and labels:
[1] = antimalarial activity against Dd2 strain (AID 2302;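 active = growth inhibition above 50% at the single 2 µM test dose, taken to imply half-maximal potency below 2 µM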;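 note: 0% = DMSO untreated growth and 100% = chloroquine plus artemisinin killed control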); conditions: P. falciparum Dd2 in RBCs, LDH growth readout, 72 h; at 2 µM; active compounds read high
[2] = human hepatoma cell viability loss – ATP luminescence, cytotoxicity control for P. falciparum antimalarial project, primary screen (AID 2303;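 active = inhibition above 50%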;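 note: 0% = DMSO wells and 100% = digitonin-killed cells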); conditions: HepG2 viability, 24-48 h, at 10 µM, active compounds read high
[3] = target: L-lactate dehydrogenase (Plasmodium falciparum (isolate CDC / Honduras)) (UniProt Q27743); assay: PfLDH activity inhibition – cell lysate, 3D7 strain, counter-screen for P. falciparum growth inhibition project (AID 2304);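 note: 0% = vehicle and 100% = reference inhibitor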; conditions: P. falciparum 3D7 crude extract, LDH APAD/NBT absorbance; at 2 µM; active compounds read high
Sequence of L-lactate dehydrogenase (Plasmodium falciparum (isolate CDC / Honduras)) (Q27743 whole entry, looked up): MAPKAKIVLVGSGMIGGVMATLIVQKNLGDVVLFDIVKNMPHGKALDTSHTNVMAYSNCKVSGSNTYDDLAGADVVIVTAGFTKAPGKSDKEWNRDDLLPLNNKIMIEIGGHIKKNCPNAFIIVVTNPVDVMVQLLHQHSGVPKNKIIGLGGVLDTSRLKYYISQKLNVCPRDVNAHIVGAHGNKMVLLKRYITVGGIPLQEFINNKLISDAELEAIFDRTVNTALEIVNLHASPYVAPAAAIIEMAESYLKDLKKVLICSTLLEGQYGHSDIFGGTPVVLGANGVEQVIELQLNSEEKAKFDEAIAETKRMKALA

[4] = inhibition of 3D7 malaria parasite growth – strain 3D7 (AID 2306);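 note: 0% = DMSO wells and 100% = chloroquine plus artemisinin control wells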; conditions: P. falciparum 3D7 erythrocytic growth, LDH absorbance, 72 h; at 2 µM; active compounds read high
[5] = target: Calcium-dependent protein kinase 1 (Plasmodium falciparum (isolate 3D7)) (UniProt P62344); assay: PfCDPK1 kinase inhibitors, biochemical, TCAMS library (AID 1159585; cut-off not given, nearly all actives have IC50 up to about 0.98 µM;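 note: inhibitors leave more ATP so luminescence rises with inhibition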); conditions: recombinant PfCDPK1, Kinase-Glo ATP depletion luminescence
Sequence of Calcium-dependent protein kinase 1 (Plasmodium falciparum (isolate 3D7)) (P62344 whole entry, looked up): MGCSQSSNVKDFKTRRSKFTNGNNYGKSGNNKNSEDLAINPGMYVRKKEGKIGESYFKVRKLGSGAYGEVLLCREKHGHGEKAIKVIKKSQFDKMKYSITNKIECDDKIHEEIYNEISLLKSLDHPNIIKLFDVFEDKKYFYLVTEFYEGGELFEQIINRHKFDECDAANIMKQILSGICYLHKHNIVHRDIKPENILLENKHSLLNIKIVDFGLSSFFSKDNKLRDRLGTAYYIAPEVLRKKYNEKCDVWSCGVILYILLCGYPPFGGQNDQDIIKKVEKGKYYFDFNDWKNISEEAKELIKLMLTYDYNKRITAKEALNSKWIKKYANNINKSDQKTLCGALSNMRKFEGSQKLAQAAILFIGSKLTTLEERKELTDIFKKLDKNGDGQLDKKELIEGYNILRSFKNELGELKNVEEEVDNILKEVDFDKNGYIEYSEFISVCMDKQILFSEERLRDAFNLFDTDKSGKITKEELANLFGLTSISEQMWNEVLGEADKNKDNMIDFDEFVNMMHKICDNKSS

[6] = target: Plasmodium falciparum protein kinase 6 (PK6, PF3D7_1337100) (UniProt Q8IDW1); assay: PfPK6 kinase inhibitors, biochemical, TCAMS library (AID 1159586); conditions: recombinant PfPK6, Kinase-Glo ATP depletion luminescence
Sequence of Plasmodium falciparum protein kinase 6 (PK6, PF3D7_1337100) (Q8IDW1 1-305): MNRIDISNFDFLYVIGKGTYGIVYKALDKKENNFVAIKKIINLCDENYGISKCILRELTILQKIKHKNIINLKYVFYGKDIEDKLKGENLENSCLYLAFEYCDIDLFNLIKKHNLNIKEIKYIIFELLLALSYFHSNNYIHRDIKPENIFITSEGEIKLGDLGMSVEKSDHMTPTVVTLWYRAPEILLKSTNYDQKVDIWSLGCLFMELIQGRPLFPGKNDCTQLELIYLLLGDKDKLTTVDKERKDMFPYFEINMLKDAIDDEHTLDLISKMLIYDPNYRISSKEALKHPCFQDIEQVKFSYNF

[7] = target: Protein kinase 7 (PK7), Plasmodium falciparum 3D7 (PF3D7_0213400) (UniProt Q7YTF7); assay: inhibition of Plasmodium PK7 catalytic activity – biochemical, TCAMS antimalarial set, Kinase-Glo luminescence (AID 1159587); conditions: recombinant PfPK7, Kinase-Glo ATP depletion luminescence
Sequence of Protein kinase 7 (PK7), Plasmodium falciparum 3D7 (PF3D7_0213400) (Q7YTF7 1-343): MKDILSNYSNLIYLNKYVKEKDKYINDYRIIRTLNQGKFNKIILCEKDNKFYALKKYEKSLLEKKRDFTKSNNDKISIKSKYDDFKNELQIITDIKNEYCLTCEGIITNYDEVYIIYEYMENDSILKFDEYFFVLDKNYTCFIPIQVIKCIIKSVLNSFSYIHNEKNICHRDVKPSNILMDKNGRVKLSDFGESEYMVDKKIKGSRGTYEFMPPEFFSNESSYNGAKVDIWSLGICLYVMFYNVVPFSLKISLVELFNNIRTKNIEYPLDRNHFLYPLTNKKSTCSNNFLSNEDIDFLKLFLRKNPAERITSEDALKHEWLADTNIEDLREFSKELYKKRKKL

[8] = target: Calcium-dependent protein kinase 4 (Plasmodium falciparum (isolate 3D7)) (UniProt Q8IBS5); assay: PfCDPK4 kinase inhibitors, biochemical, TCAMS library (AID 1159588; cut-off not given, nearly all actives have IC50 up to about 0.91 µM); conditions: recombinant PfCDPK4, Kinase-Glo ATP depletion luminescence
Sequence of Calcium-dependent protein kinase 4 (Plasmodium falciparum (isolate 3D7)) (Q8IBS5 whole entry, looked up): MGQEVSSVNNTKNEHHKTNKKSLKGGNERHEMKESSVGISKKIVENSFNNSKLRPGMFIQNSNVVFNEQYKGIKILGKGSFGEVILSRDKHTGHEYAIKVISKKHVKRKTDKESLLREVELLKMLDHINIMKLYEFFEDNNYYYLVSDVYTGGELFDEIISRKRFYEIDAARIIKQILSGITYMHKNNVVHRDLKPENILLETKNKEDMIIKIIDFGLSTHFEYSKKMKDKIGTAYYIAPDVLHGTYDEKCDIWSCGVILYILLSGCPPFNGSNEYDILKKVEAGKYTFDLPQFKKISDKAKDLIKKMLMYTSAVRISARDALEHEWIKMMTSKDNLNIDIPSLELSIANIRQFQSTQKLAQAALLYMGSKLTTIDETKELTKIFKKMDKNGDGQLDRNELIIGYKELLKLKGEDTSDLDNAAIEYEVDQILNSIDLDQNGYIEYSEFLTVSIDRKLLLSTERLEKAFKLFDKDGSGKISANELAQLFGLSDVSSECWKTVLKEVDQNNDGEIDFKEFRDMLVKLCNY

SMILES | growth inhibition [1] | inhibition [2] | inhibition [3] | growth inhibition [4] | outcome [5] | outcome [6] | outcome [7] | outcome [8]
COC(=O)c1ccc(CC(C)NCC(O)c2cccc(I)c2)cc1 (configuration not stated) | 54% (active) | 15% | -2% | 87% (active) | inactive | inactive | inactive | inactive
CC(Cc1ccc(-c2nc3ccccc3[nH]2)cc1)NCC(O)c1cccc(C(F)(F)F)c1 (configuration not stated) | 90% (active) | 33% | 4% | 97% (active) | inactive | inactive | inactive | inactive
COC(=O)/C=C/c1ccc(C[C@@H](C)NC[C@H](O)c2cccc(C(F)(F)F)c2)cc1 | 93% (active) | 41% | -6% | 97% (active) | inactive | inactive | inactive | inactive
Cc1ccc(CC(C)NCC(O)c2cccc([N+](=O)[O-])c2)cc1 (configuration not stated) | 85% (active) | -6% | -2% | 97% (active) | inactive | inactive | inactive | inactive
O=C(/C=C/c1ccc(Cl)c(Cl)c1)N1CCC(CN2CCC(c3c[nH]c4ccc(NS(=O)(=O)c5cccs5)cc34)CC2)CC1 | 100% (active) | 17% | -7% | 100% (active) | inactive | inactive | inactive | inactive
CC[C@H]1CN2CC[C@@H]1C[C@H]2[C@H](O)c1cc(N2CCC(C(N)=O)CC2)nc2ccc(OC)cc12 | 9% | 17% | -5% | 99% (active) | inactive | inactive | inactive | inactive
N[C@@H](CCN1CCC(c2cccc(O)c2)CC1)Cc1ccc(F)c(F)c1 | 0% | 25% | -3% | 92% (active) | inactive | inactive | inactive | inactive
CCCCCc1cc(O)c2c(c1)OC(C)(C)CC2C1=CCN(Cc2ccccc2)CC1 (configuration not stated) | 79% (active) | 15% | -5% | 99% (active) | inactive | inactive | inactive | inactive
Cc1cccc2[nH]cc(C3CCN(CC4CCC(NC(=O)/C=C/c5ccc(Cl)c(Cl)c5)CC4)CC3)c12 (configuration not stated) | 97% (active) | 88% (active) | -4% | 101% (active) | inactive | inactive | inactive | inactive
CCCCCCC(C)(C)c1cc(O)c2c3c(c(=O)oc2c1)CCN(Cc1ccccc1)C3 | 99% (active) | 3% | 6% | 100% (active) | inactive | inactive | inactive | inactive
C/C=C1/CN2CC[C@H]1C[C@H]2[C@H](O)c1ccnc2ccc(OC)cc12 | 45% | -16% | 0% | 99% (active) | inactive | inactive | inactive | inactive
O=C(Nc1ccc(CN2CCC(c3c[nH]c4ccc(O)cc34)CC2)cc1)c1ccc(-c2ccccc2)cc1 | 100% (active) | 33% | 1% | 100% (active) | inactive | inactive | inactive | inactive
Oc1cccc(C2CCCN(CCc3c[nH]c4ccccc34)C2)c1 (configuration not stated) | 40% | 0% | 2% | 93% (active) | inactive | inactive | inactive | inactive
CC(C)CNCc1cccc(-c2ccc(CN(C(=O)c3cccs3)C3CCN(Cc4ccccc4)CC3)cc2)c1 | 40% | 22% | 3% | 85% (active) | inactive | inactive | inactive | inactive
CN1C(=O)[C@H](NC(=O)[C@@H](Cc2ccccc2)NC(=S)Nc2ccccc2)N=C(c2ccccc2)c2ccccc21 | 23% | -8% | -1% | 86% (active) | inactive | inactive | inactive | inactive
CC[C@H]1CN2CC[C@H]1C[C@@H]2[C@@H](OC(=O)c1ccc(Cl)cc1)c1ccnc2ccc(OC)cc12 | -3% | -18% | -1% | 89% (active) | inactive | inactive | inactive | inactive
CC[C@H]1CN2CC[C@@H]1C[C@H]2[C@H](O)c1cc(N2CCOCC2)nc2ccc(OC)cc12 | 99% (active) | 10% | 3% | 99% (active) | inactive | inactive | inactive | inactive
O=S(=O)(NC1CCC(CN2CCC(c3c[nH]c4ccccc34)CC2)CC1)c1ccc(Cl)c(Cl)c1 (configuration not stated) | 32% | 36% | 0% | 97% (active) | inactive | inactive | inactive | inactive
Clc1ccc2nccc(N3CCC(CN4CCC(c5c[nH]c6ccccc56)CC4)CC3)c2c1 | 81% (active) | 46% | 4% | 101% (active) | inactive | inactive | inactive | inactive
O=C(NCCCCN1CCC(c2ccc3c(c2OCCO)CCCC3)CC1)c1sc(-c2ccc(C(F)(F)F)cc2)nc1CO | 20% | 37% | -6% | 95% (active) | inactive | inactive | inactive | inactive

SMILES | growth inhibition [1] | inhibition [2] | inhibition [3] | growth inhibition [4] | outcome [5] | outcome [6] | outcome [7] | outcome [8]
c1ccc2c(NCCCCCCCCCNc3c4ccccc4nc4ccccc34)c3ccccc3nc2c1 | 95% (active) | 99% (active) | -6% | 100% (active) | inactive | inactive | inactive | inactive
O=C(Nc1ccccc1C(F)(F)F)NC1CCC(CN2CCC(c3c[nH]c4ccccc34)CC2)CC1 (configuration not stated) | 12% and 42% | 34% and 46% | -3% | 86% (active) and 96% (active) | inactive | inactive | inactive | inactive
CC[C@H]1CN2CC[C@@H]1C[C@H]2[C@H](O)c1cc(N2CCC(O)(c3ccccc3)CC2)nc2ccc(OC)cc12 | 98% (active) | 14% | -2% | 101% (active) | inactive | inactive | inactive | inactive
CC[C@H]1CN2CC[C@H]1C[C@H]2[C@H](O)c1cc(/C=C/c2ccccc2)nc2ccc(OC)cc12 | 99% (active) | 16% | -1% | 99% (active) | inactive | inactive | inactive | inactive
O=C(C=Cc1ccccc1O)N1CCC(CN2CCC(c3c[nH]c4ccccc34)CC2)CC1 | 43% | 27% | -1% | 98% (active) | inactive | inactive | inactive | inactive
COC(=O)c1ccc(C[C@@H](C)NC[C@H](O)c2cccc(C(F)(F)F)c2)cc1 | 93% (active) and 87% (active) | 1% and -5% | -6% and -2% | 97% (active) | inactive | inactive | inactive | inactive
Cc1c(C(=O)N[C@@H](C)c2ccccc2)c2cc(O)c(Br)cc2n1C1CCCCC1 | 95% (active) | 4% | -6% | 98% (active) | inactive | inactive | inactive | inactive
CC(Cc1ccc([N+](=O)[O-])cc1)NCC(O)c1cccc(C(F)(F)F)c1 (configuration not stated) | 92% (active) | -2% | -2% | 98% (active) | inactive | inactive | inactive | inactive
O=C(/C=C/c1ccc(Cl)c(Cl)c1)NC1CCC(N2CCC(c3c[nH]c4ccccc34)CC2)CC1 (configuration not stated) | 69% (active) | 41% | 7% | 100% (active) | inactive | inactive | inactive | inactive
CN1CCC(O)(c2ccc(Br)cc2)C(C(O)c2ccc(Br)cc2)C1 (configuration not stated) | 99% (active) | 28% | -5% | 98% (active) | inactive | inactive | inactive | inactive
COc1ccc(C=CC(=O)N2CCC(CN3CCC(c4c[nH]c5ccccc45)CC3)CC2)cc1OC | 4% | 20% | 0% | 94% (active) | inactive | inactive | inactive | inactive
CCCc1c(C(=O)NC2CCC(CN3CCC(c4c[nH]c5ccccc45)CC3)CC2)cnn1-c1c(Cl)cc(Cl)cc1Cl (configuration not stated) | 49% | 41% | -5% | 100% (active) | inactive | inactive | inactive | inactive
O=C1COc2ccccc2N1CCN1CCC(NCc2ccc(-c3cccs3)cc2)CC1 | 18% | 37% | -4% | 87% (active) | inactive | inactive | inactive | inactive
CCN(CC)CCN1C(=O)C(O)(c2ccccc2Cl)c2c1cc(C#N)cc2C(F)(F)F (configuration not stated) | 19% | 21% | -1% | 88% (active) | inactive | inactive | inactive | inactive
CN1CC=C(C=Cc2c[nH]c3ccccc23)CC1 | 64% (active) | 14% | -1% | 86% (active) | inactive | inactive | inactive | inactive
CNCCN(C)C(=O)Oc1c(Cl)c(C)nc(C)c1-c1ccc(Oc2ccc(OC(F)(F)F)cc2)cc1 | 96% (active) | -2% | -2% | 97% (active) | inactive | inactive | inactive | inactive
Oc1ccc(Cl)cc1CN1CCC(CCOC(c2ccccc2)c2ccc(Cl)cc2)CC1 (configuration not stated) | 100% (active) | 32% | 2% | 98% (active) | inactive | inactive | inactive | inactive
COC(=O)c1ccc(CC(C)NCC(O)c2cccc(C(F)(F)F)c2)c(Cl)c1 (configuration not stated) | 98% (active) | -10% | 1% | 99% (active) | inactive | inactive | inactive | inactive
COc1ccccc1CC(C)NCC(O)c1cccc(Cl)c1 (configuration not stated) | 98% (active) | 13% | -6% | 97% (active) | inactive | inactive | inactive | inactive
